Screens from PubChem BioAssay.
Sampled rows, rich in hits. Any-hit rate of the full collection: about 6.8%.
Abs 340nm = compounds absorbing at 340 nm; compound absorbance at 340 nm, fold over control; fold change at 10 µM; 65,000 tested, under 10 active;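 active means at 10 µM dose, initial 340 nm absorbance at least 2 fold that of control wells; inactive means change under 2 fold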;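 further: initial absorbance extrapolated from kinetic A340 decline of NADH oxidation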
NADH enzymes = inhibition of NAD/NADH coupling enzymes, library profiling; coupled PK/LDH NADH assays, four targets; IC50, µM (doses to about 10 µM); 65,000 compounds, 0.02% hits; AID 774;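 active means single-dose screening hits from any of four coupled enzyme assays that gave an IC50 when retested across doses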;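 further: the DPM-DC format reads NADH fluorescence rather than 340 nm absorbance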
DPM-DC inhibit = inhibitors of Streptococcus pneumoniae diphosphomevalonate decarboxylase | purified DPM-DC, PK/LDH coupled NADH fluorescence | calls only at 10 µM | 65,000 compounds, 0.49% hits;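 active means the 320 compounds with the highest percent inhibition in the single-dose primary screen, excluding strongly autofluorescent ones, cut at about 32% in these data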;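 further: kinetic rate of NADH fluorescence loss reporting ADP formed by the decarboxylase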
PMK inhibit = blocks S. pneumoniae phosphomevalonate kinase; purified PMK, PK/LDH-coupled NADH absorbance 340 nm; inhibition, % at 10 µM; 65,000 compounds, 0.49% hits;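 active means top-ranked compounds by inhibition in the single 10 µM screen, taking a fixed number of the strongest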
Fluor 339 460 = intrinsic fluorescence of library compounds, ex339/em460 – biochemical, MLSMR library, data from DPM-DC assay, artefact control, profiling panel; compound autofluorescence, ex339/em460 nm, NADH buffer; active compounds read high; 1 = no-compound wells, NADH background; fluorescence fold increase at 10 µM; 65,000 compounds, 5.5% hits;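 active means at 10 µM, mean starting fluorescence two-fold or more over control wells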;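 further: signal is the first read of a kinetic run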
MK inhibit = inhibitors of Streptococcus pneumoniae mevalonate kinase; inhibition, % at 10 µM; 65,000 compounds, 0.48% hits; AID 555; purified MK, PK/LDH-coupled NADH absorbance 340 nm;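 active means ranked among the strongest by inhibition in the single 10 µM screen, a fixed top-ranked set picked for dose follow-up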
Each line names hits and unclear results; the compound was inactive in the other large screens.

CCc1nc2c(c(=O)[nH]1)C1(CCCC1)Cc1ccccc1-2	none
Cc1ccc(CNC(=O)C2CCN(S(=O)(=O)c3c(C)noc3C)CC2)cc1	MK inhibit active
COc1cccc(C2/C(=C(\O)c3ccc4c(c3)OCO4)C(=O)C(=O)N2CCN(C)C)c1OC (stereo not given)	none
Cc1ccc(S(=O)(=O)c2nc(S(C)(=O)=O)sc2NCC2CCCO2)cc1 (stereo not given)	Fluor 339 460 2.1 (not shown: DPM-DC inhibit)
Cc1nc2c(-c3ccccc3)c(C)nn2c(C)c1CCC(=O)NCc1ccco1	none
COc1cccc(C2/C(=C(\O)c3ccc(OC)c(OC)c3)C(=O)C(=O)N2c2cc(C)on2)c1 (stereo not given)	none
CC1(C)Cc2c(C#N)c(N3CCOCC3)nc(Cc3ccccc3)c2CO1	Fluor 339 460 2.3 (not shown: DPM-DC inhibit)
Cc1cc(NS(=O)(=O)Cc2ccccc2)no1	none
Cc1ccc(OCCNC(=O)c2ccccc2N)cc1	Fluor 339 460 2.11 (not shown: DPM-DC inhibit)
COc1ccc(N(Cc2cc3cc(OC)ccc3[nH]c2=O)C(=O)C2CCCO2)cc1 (stereo not given)	Fluor 339 460 2.88
CCN(CC)c1ccc2c(C)c(-c3ccc(N)cc3)c(=O)oc2c1	Fluor 339 460 2.5 (not shown: DPM-DC inhibit)
CCOc1ccc(S(=O)(=O)NCC2CCCO2)c2cccnc12 (stereo not given)	Fluor 339 460 2.21
CC(NC(=O)c1ccccc1O)c1ccccc1 (stereo not given)	Fluor 339 460 2.2 (not shown: DPM-DC inhibit)
COC(=O)c1ccc(COc2ccc3c(C)c(C)c(=O)oc3c2)o1	Fluor 339 460 2.2 (not shown: DPM-DC inhibit)
Cc1cc(OCC(=O)N2CCCC2)ccc1Cl	none
C[C@@H]1C[C@H](O)c2cc(Cl)ccc2N1	none
CCN(CC)C(=O)COc1cccc2ccccc12	none
COc1ccc(-c2nnc(NC(=O)c3ccc(S(=O)(=O)N4CCc5ccccc5C4)cc3)o2)cc1	Fluor 339 460 3.1
CCCCN(C)Cc1c(C)[nH]c2ccc(OCC)cc2c1=O	Fluor 339 460 2.1 (not shown: DPM-DC inhibit)
Cn1nc(-c2ccc(Cl)cc2)c2cc(C(=O)N3CCC(N4CCCCC4)CC3)sc21	none
CC(=O)c1cc2c(cc1NS(=O)(=O)c1ccc(C)cc1)OCCO2	none
Cc1ccc(-c2cn3cccnc3n2)cc1NC(=O)c1ccc(Br)o1	Fluor 339 460 3.47 (not shown: DPM-DC inhibit)
O=c1[nH]c2cc3c(cc2cc1CN(CCCO)Cc1nnnn1Cc1ccc(F)cc1)OCO3	DPM-DC inhibit active, Fluor 339 460 3.1
Brc1ccccc1Cn1c(-c2cncs2)nc2ccccc21	none
CC1CN(S(=O)(=O)c2ccc(C(=O)Nc3nnc(-c4ccc5c(c4)CCCC5)o3)cc2)CC(C)O1 (stereo not given)	Fluor 339 460 2.14 (not shown: DPM-DC inhibit)
COc1ccc(OC)c(NC(=O)C2CCCN2C(=O)C2CCC(C)CC2)c1 (stereo not given)	none
CCN(CC)CCNC(=O)c1ccccc1N	Fluor 339 460 2.31 (not shown: DPM-DC inhibit)
Nc1c2c(nc3ccccc13)N(C1CCCCC1)CC2	Fluor 339 460 2.3, MK inhibit 49 (not shown: DPM-DC inhibit)
Cc1cc(C)n2cc(CSc3nnnn3C)nc2n1	Fluor 339 460 2.6 (not shown: DPM-DC inhibit)
O=C1CCCC2=C1C(c1ccncc1)c1c(nc(SCc3ccccc3)[nH]c1=O)N2 (stereo not given)	Fluor 339 460 2.19 (not shown: DPM-DC inhibit)
CCCN(CC1CC1)S(=O)(=O)c1ccc(S(N)(=O)=O)cc1	none
COc1ccccc1Oc1ccc(S(=O)(=O)NCc2ccccn2)cc1	none
COc1cccc2cc3c(=O)n(-c4ccccc4)nc-3oc12	DPM-DC inhibit active
COC(=O)c1cc(=O)nc2sccn12	PMK inhibit 27
CCc1cc(=O)oc2c(CN3CCCC3)c(O)c(Cl)cc12	Fluor 339 460 2.3 (not shown: DPM-DC inhibit)
Cn1c(=O)c2c(ncn2CC(O)CNc2ccc(Br)cc2)n(C)c1=O (stereo not given)	none
COc1ccc(CC(=O)N2CCOCC2)cc1OC	none
Cc1ccc(-c2cc(-c3ccccc3)c(C#N)c(N)n2)o1	Fluor 339 460 5.1 (not shown: DPM-DC inhibit)
Cc1ccc(-n2c(=O)[nH]c3c(C(N)=O)nc(-c4ccc(C)o4)nc32)cc1	Fluor 339 460 2.4
Cc1ccccc1C(=O)Nc1ccc2c(c1)OCO2	none
COc1cc(C(=O)N2CCCN(c3nc4cc(C)ccc4cc3C#N)CC2)cc(OC)c1OC	none (no result: MK inhibit)
COc1ccc(C(=O)Nc2ccc(S(=O)(=O)N3CCCCC3)cc2)cc1OC	none
O=c1[nH]c(NCCCO)nc2c1C1(CCCC1)Cc1ccccc1-2	Fluor 339 460 2.1 (not shown: DPM-DC inhibit)
CCOC(=O)c1c(NC(=O)c2cccs2)sc(C(=O)N2CCOCC2)c1C	none
O=C(O)c1ccc(CNc2ccccc2C(=O)O)cc1	Fluor 339 460 2.6
CC1(C)Cc2ccccc2-c2nc(NCCCO)n(-c3ccccc3)c(=O)c21	Fluor 339 460 2.1 (not shown: DPM-DC inhibit)
COc1cc(C(=O)NCCC(=O)NC2CCCCCCC2)cc(OC)c1OC	none
O=c1c2c(nc3n1CCCCC3)-c1ccccc1CC21CCCC1	none
COCc1cc(C)nc(N)c1C#N	none (not shown: DPM-DC inhibit)
COc1ccc(-c2nc(C#N)c(NCCc3ccccc3)o2)cc1	Fluor 339 460 3.6 (not shown: DPM-DC inhibit)
Cc1cc(NC(=O)c2cc(C)on2)no1	none
C/C(NCCN1CCOCC1)=C(\C#N)C(N)=O	none
O=C(COC(=O)c1cc(=O)[nH]c2ccccc12)NC(=O)NC1CCCCC1	Fluor 339 460 2
COc1ccc(-c2oc3ncn4nc(COc5ccccc5)nc4c3c2-c2ccc(OC)cc2)cc1	Fluor 339 460 2.42 (not shown: DPM-DC inhibit)
COc1cc(NS(=O)(=O)c2ccc(Br)cc2)c(OC)cc1NC(=O)c1ccco1	none
CC1(C)Cc2c(C#N)c(NCCN3CCOCC3)nc(-c3ccco3)c2CO1	none
Cc1ccc2cc(C#N)c(N3CCCN(C(=O)C4CCCO4)CC3)nc2c1 (stereo not given)	Fluor 339 460 2.31
COc1ccc(Cn2c(SCC(=O)NCc3ccco3)nc3ccsc3c2=O)cc1	none
O=C(O)CCn1nnc(-c2cccs2)n1	DPM-DC inhibit active
O=c1nc(-c2ccccc2)c2ccccc2[nH]1	Fluor 339 460 2.7
CC1(C)Cc2c(C#N)c(SCc3ccccc3)nc(N3CCOCC3)c2CO1	none
COc1cc(OC)cc(-c2cc3nc4c(c(N5CCN(c6ncccn6)CC5)n3n2)CCCC4)c1	Fluor 339 460 3.75
COCCn1c(SCc2cccnc2)nnc1-c1ccco1	none
O=c1[nH]c2cc3c(cc2cc1C(c1nnnn1C1CCCCC1)N1CCSCC1)OCCO3 (stereo not given)	Fluor 339 460 2.43
O=C(Nc1ccccc1C(F)(F)F)N1CCN(c2ccc3nncn3n2)CC1	none
Cc1ccc(NC(=O)CSc2nnc(CCCCCNC(=O)OC(C)(C)C)o2)c(C)c1	none
CCOC(=O)N1CCN(C(=O)c2ccc3c(=O)n(Cc4ccc(Cl)cc4)c(=S)[nH]c3c2)CC1	none
